Assay results published in article PMC4552634, “A New Set of Chemical Starting Points with Plasmodium falciparum Transmission-Blocking Potential for Antimalarial Drug Discovery” (PLoS ONE, 2015).
Where two headings read alike, the source gives them in different places. The whole screen tested about 13,000 compounds, of which about 3,200 (25%) showed an effect of 50% or more. This is one part of the list.

System: P. falciparum stage V gametocytes
Set-up: BacTiter-Glo ATP luminescence viability of purified stage V gametocytes in 384-well plates, per cent inhibition versus DMSO
Conditions: 48 h, 5 µM, inhibitor

| Compound | % Inhibition [%] | % Inhibition (% Inhibition) [%] |
| --- | --- | --- |
| Cc1cccc2[nH]c(-c3ccc(-c4cccc(NC(=O)Nc5ccc6c(c5)OCO6)c4)cc3)nc12 [TCMDC-133166] | -1.928 | – |
| COc1ccc2[nH]cc(C3CCN(CCC4CCN(C(=O)/C=C/c5ccc(Cl)c(Cl)c5)CC4)CC3)c2c1 [TCMDC-139658] | -35.62 | – |
| CC(C)(C)Nc1cc(C2CC2)nc(-c2ccccn2)n1 [TCMDC-124453] | 105.8 | – |
| c1ccc(COc2ccc(Nc3ncnc4cnc(-c5ccc(CNc6cccnc6)o5)cc34)cc2)cc1 [TCMDC-137776] | 19.44 | – |
| CCNc1cc(C)nc(Nc2ccc(NS(=O)(=O)c3ccccc3)cc2)n1 [TCMDC-124954] | -28.24 | – |
| COc1ccc(-c2ccc(S(=O)(=O)Nc3cc4c(cc3OC(C)C)CCN(C)CC4)cc2)cc1 [TCMDC-141487] | 10.97 | – |
| O=C(NCCCCN1CCCC2c3ccc(O)cc3CCC21)c1ccc(-c2ccccc2)cc1 (stereo not shown) [TCMDC-139083] | – | -83.61 |
| OC1CCCN(Cc2ccc(-c3cccc(-c4nc5ccccc5[nH]4)c3)cc2)C1 (stereo not shown) [TCMDC-133836] | -1.76 | – |
| O=c1cc(NCCCNCc2cccc(I)c2)[nH]c2ccccc12 [TCMDC-139414] | -42.93 | – |
| CCCCCc1ccc(N2C(N)=NC(N)=NC2(C)C)cc1 [TCMDC-137709] | 8.731 | – |
| Cc1cc(-c2ccc3occ(CCN)c3c2)cnc1N [TCMDC-138139] | 54.74 | – |
| COc1ccc(-c2ccc3c(-c4cccc(S(C)(=O)=O)c4)cnc(N)c3c2)cc1 [TCMDC-134494] | 3.475 | – |
| Cc1noc(C)c1-c1cccc(CNCc2cccc(-c3ccc(-c4nc5cc(C(F)(F)F)ccc5[nH]4)s3)c2)c1.O=C(O)C(F)(F)F [TCMDC-133055] | 0.7472 | – |
| OC(c1ccccc1)C1CN(CCC2CC3CCC2C3)CCC1(O)c1ccccc1 (stereo not shown) [TCMDC-131996] | -67.18 | – |
| COc1cc(NC(=O)N2CCOC(CCN3CCC4(CCc5ccccc54)CC3)(c3ccc(Cl)c(Cl)c3)C2)cc(OC)c1OC (stereo not drawn) [TCMDC-135346] | -4.106 | – |
| Cc1cccc2[nH]c(-c3ccc(-c4cccc(CNCCN(C)C)c4)cc3)nc12 [TCMDC-132682] | 17.36 | – |
| COc1ccc2nccc([C@@H](O)CN3CCC(NCc4cc5ccc(C#N)cc5[nH]4)CC3)c2c1 [TCMDC-140696] | 8.806 | – |
| CC1CC(NCCCNc2cc(=O)c3ccccc3[nH]2)c2c(Cl)c(Cl)cc(Cl)c21 (stereo not shown) [TCMDC-139486] | 41.94 | – |
| Cc1cccc(-n2c(=O)c3c4c(sc3n3c(SCCC(C)C)nnc23)CCCC4)c1 [TCMDC-125651] | 34.66 | – |
